# A selection: hits, their analogues and other compounds. The true share with any hit is near 19%.
# TDP1 inh – blocks human tyrosyl-DNA phosphodiesterase 1 | Q9NUW8 | recombinant TDP1, AlphaScreen DNA substrate cleavage | 0.28% of 350,000 active | Potency, µM (doses to about 130 µM), inactives show at the top dose activity change, negative = inhibition, hits mostly inhibitors | AID 485290; note: potency is the fitted concentration of half-maximal effect; % is set by controls: 0 for no effect and ±100 for the full control effect; nearly all actives have a fitted effect of over 40% in size
# Target sequence (Q9NUW8 whole entry, looked up): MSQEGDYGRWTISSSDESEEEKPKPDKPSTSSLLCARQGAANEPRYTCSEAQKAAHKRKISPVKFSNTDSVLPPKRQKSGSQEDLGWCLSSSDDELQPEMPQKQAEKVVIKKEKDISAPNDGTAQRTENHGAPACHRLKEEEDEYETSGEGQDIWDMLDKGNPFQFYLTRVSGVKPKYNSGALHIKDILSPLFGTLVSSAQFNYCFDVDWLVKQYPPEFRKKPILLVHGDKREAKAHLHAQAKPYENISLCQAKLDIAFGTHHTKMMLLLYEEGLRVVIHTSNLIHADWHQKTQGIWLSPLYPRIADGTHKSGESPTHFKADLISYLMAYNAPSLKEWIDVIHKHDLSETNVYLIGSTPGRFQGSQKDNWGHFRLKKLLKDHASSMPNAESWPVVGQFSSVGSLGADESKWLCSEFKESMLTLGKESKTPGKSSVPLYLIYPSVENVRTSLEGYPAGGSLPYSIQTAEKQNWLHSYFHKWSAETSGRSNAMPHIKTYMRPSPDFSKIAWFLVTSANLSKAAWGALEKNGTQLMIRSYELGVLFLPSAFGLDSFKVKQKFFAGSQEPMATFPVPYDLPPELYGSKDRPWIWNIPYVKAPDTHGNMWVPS
#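 Enzyme-compound mixtures sat 15 min at room temperature, followed by a 5 min reaction with 15 nM final substrate and 10 min with AlphaScreen beads. Recombinant human Tdp1 was used at 1 nM final.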
# IL-1B inflam inh – inhibitors of inflammasome signaling (IL-1 beta secretion). THP-1 LPS/ATP IL-1B secretion, AlphaLISA, 16 h; hits give low values. activity change, % at 57.5 µM. 4.7% of 360,000 active. AID 743279; in the data active = activity change below about -50%; inconclusive = mostly about -30% to -49%; note: % is set by controls: 0 for no effect and ±100 for the full control effect
#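 THP-1 cells pretreated 1 hr with compounds (up to 57.5 uM final), then stimulated with LPS (250 ng/mL final) plus ATP (1.25 mM final); secreted IL-1B measured by AlphaLISA after 16 hr, decreased signal indicating inhibition.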
# TGFb inhibitor – TGF-b pathway inhibition. HepG2 CAGA-GFP TGF-b/SMAD3 reporter, GFP fluorescence, 18 h; TGF-beta stimulated, 500 pg/mL final. Potency, µM (highest dose often 46.1 µM), without a hit: at the top dose activity, negative = inhibition, hits mostly inhibitors. 1.2% of 410,000 active; note: potency is the fitted concentration of half-maximal effect; % is set by controls: 0 for no effect and ±100 for the full control effect; nearly all actives have a fitted effect of over 65% in size
#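 Cell-based qHTS in HEPG2 carrying a CAGA-GFP Smad reporter; compounds added before 500 pg/mL final TGF-beta, 18 h incubation at 37 degrees C, GFP fluorescence quantified per cell by imaging cytometry.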
# TDP1 cell noCPT – qHTS for Inhibitors of human tyrosyl-DNA phosphodiesterase 1 (TDP1): qHTS in cells in absence of CPT; DT40 Tdp1-/- hTDP1 cells, no CPT, ATP luminescence, 48 h; Potency, µM (highest dose often 46.2 µM), inactives show at the top dose activity change, negative = growth inhibition, most hits filed as inhibitors; 15% of 420,000 active; note: potency is the fitted concentration of half-maximal effect; % is set by controls: 0 for no effect and ±100 for the full control effect; nearly all actives have a fitted effect of over 55% in size
#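 Compound effects on proliferation are scored in DT40 Tdp1-/-;hTDP1 cells in the absence of CPT. ATP levels (CellTiter-Glo luminescence) are recorded after a ≥48 hr, 37 °C incubation.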
# DT40 TDP1 CPT – growth inhibition of DT40 Tdp1-/-;hTDP1 cells with camptothecin (screen for TDP1 inhibitors); chicken DT40 Tdp1-/-;hTDP1 cells + 20 nM CPT, ATP luminescence, 48 h; Potency, µM (highest dose often 46.2 µM), for the others: at the top dose activity change, negative = growth inhibition, usual class: inhibitors; AID 686979; 12% of 420,000 active; note: potency is the fitted concentration of half-maximal effect; % is set by controls: 0 for no effect and ±100 for the full control effect; nearly all actives have a fitted effect of over 55% in size
#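 Chicken DT40 Tdp1-/- cells stably complemented with human TDP1 were seeded at 400 cells/well in medium containing 20 nM camptothecin, exposed to pin-transferred compounds, and grown at 37 °C for at least 48 hr. Viability was read as ATP luminescence.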
# HepG2 viability – HepG2 cytotoxicity, counter-screen for TGF-b inhibitors | HepG2 CAGA-GFP viability, ATP luminescence, 18 h | Potency, µM (series often up to 46.1 µM), for the others: top-dose activity change, negative = cytotoxicity, most hits filed as cytotoxic | 0.76% of 410,000 active | AID 588856; note: potency is the fitted concentration of half-maximal effect
#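 CellTiter-Glo luminescence gave cytotoxicity after 18 hours at 37 degrees C. The cells were HepG2 CAGA-GFP in 1% FBS DMEM, stimulated with 500 pg/mL TGF-beta after compound addition. %Activity was normalised to no-cell wells (complete cell-killing) and DMSO (no toxicity), and curves were fitted and classified.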
# Starred values were filed as active, the others as inactive; ? = inconclusive; nt = no result shown; [ ] = another dose, or the depositor's remark. Unless noted, calls come from the whole dose curve; as a rule, active = well fitted curve in the direction sought with a large enough effect; inconclusive = small, poorly fitted or top-dose-only effect, or another doubt; inactive = no such curve, though single readings can be large; an effect the other way counts as inactive or inconclusive.
SMILES,TDP1 inh,IL-1B inflam inh,TGFb inhibitor,TDP1 cell noCPT,DT40 TDP1 CPT,HepG2 viability
COc1cccc(NC(=O)C2CCN(c3nn4cc(-c5ccc(F)cc5)nc4s3)CC2)c1,6%,nt,-11%,?,13µM*,-28%
COc1cc(NC(=O)CCc2nc3cccnc3n2Cc2cccs2)cc(OC)c1OC,4%,nt,?,16µM*,16µM*,-16%
CCOCCCNC(=O)C(c1ccc(C)cc1)N(Cc1cccs1)C(=O)c1ccccc1O (centres undefined),3%,-108*,17%,?,-6%,31%
COC(=O)c1ccc(NC(=O)CCn2cnnn2)c(C)c1,-2%,nt,1%,nt,nt,-21%
O=C(COc1ccccc1)Nc1nc(-c2cccnc2)cs1,-2%,21,5%,?,?,-5%
COc1ccccc1CN1CC[C@@]2(CCCN(S(C)(=O)=O)C2)C1,nt,nt,nt,1%,?,nt
O=C(CSc1nc2ccc(Nc3nc(N4CCOCC4)nc(N4CCOCC4)n3)cc2s1)Nc1ccccc1F,-4%,40,1%,5.8µM*,6.5µM*,-8%
COCCNc1nc(C)nc2c1nc(-c1ccccc1)n2CCCN1CCCCC1C (centres undefined),7%,nt,nt,nt,nt,nt
COCCn1c(C)cc(C2=NNC(=Nc3ccc(Cl)cc3Cl)SC2)c1C,0%,-5,-14%,?,?,7%
Cc1ccc(NC(=O)NC(=O)CN2C(=O)NC3(CCCCCCC3)C2=O)c(C)c1,-2%,-2,?,-15%,-25%,-3%
C=CCn1c(SCC(=O)c2c(N)n(C)c(=O)n(C)c2=O)nc2sc(C)c(C)c2c1=O,-4%,0,1%,?,-16%,-37%
CCCCn1nnnc1C(c1ccccc1)N1CCN(c2ncccc2C(F)(F)F)CC1 (centres undefined),nt,-51*,nt,18µM*,?,nt
CC(C)N(C(=O)[C@H]1C[C@H](CC(=O)NCCN2CCOCC2)C(=O)N2CCc3c([nH]c4ccc(Cl)cc34)[C@]12C)C(C)C,0%[56.1 µM],?,?,?,?,-16%
COc1ccccc1NC(=O)Cn1c(=O)oc2ccccc21,0%,-2,-1%,2.9µM*,2.9µM*,1%
Cc1ccc(NNC(=O)c2ccno2)c(C)c1,11%,45,9%,18µM*,3%,0%
C=CCC(CC(O)COCCC)C(=O)NNC(=S)Nc1ccccc1 (centres undefined),7%,-6,0%,2.3µM*,4.6µM*,2%
Cc1nc(Oc2ccc(S(=O)(=O)N3CCOCC3)cc2Cl)c2c3c(sc2n1)CCCC3,1%,-52*,-34%,?,?,-5%
CCOC(=O)c1sc2nc(C)nc(Nc3ccc(OC)cc3)c2c1C,5%,23,9%,?,4%,-2%
N#Cc1ccccc1S(=O)(=O)N1CCN(C(=O)[C@H](Cc2ccccc2)NC(=O)c2ccco2)CC1,2%,8,-1%,?,-19%,-4%
COc1ccccc1S(=O)(=O)Cc1ccc(C(=O)N2CCN(c3cc(Cl)ccc3C)CC2)o1,3%,nt,-15%,8.2µM*,?,-26%
CC(C)N(C(=O)CSc1nc2ccccc2n1Cc1ccc(F)cc1)C(C)C,2%,-62*,?,?,23µM*,-36%
O=C(NC(=S)NCCC1=CCCCC1)c1ccc(Br)o1,2%,-7,-17%,-26%,?,-12%
CS(=O)(=O)N1CCCC(C(=O)Nc2cccc(F)c2)C1 (centres undefined),nt,-2,-18%,10%,5%,-28%
C=Cn1cc[n+](CC(=O)c2ccc(OC)cc2)c1,5%,28,2%,21µM*,?,-38%
CCOC(=O)c1ccc(NC(=O)CN2c3ccccc3S(=O)(=O)c3ccccc32)cc1,7%,nt,11µM*,?,?,-1%
O=C(Cn1c(=O)oc2cccnc21)Nc1ccccc1Oc1ccc(Cl)cc1Cl,nt,-71*,2%,-17%,-4%,-3%

# Source: PubChem
